Measured values reported in PubChem BioAssay AID1159580 (chemical genetic matrix, 2015).
Out of some 5,500 compounds screened, about 2,000 (36%) were called active. About 18% were inconclusive and are not listed. Rule as the data show it: active = normalized growth mostly below about 0.91 (no sharp cut-off); inconclusive = no clear call, values can overlap the other calls; inactive = mostly above about 0.92. Some of the results follow.

Assay: chemical genetic growth profiling, strain panel (AID 1159580);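 also: tested at 20 µM; growth read once vehicle control cultures reached saturation at 30 °C; 1 = growth at the plate median or of vehicle wells; lower values mean less growth of the strain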
Conditions: S. cerevisiae deletion strains, growth OD

Measured: normalized growth

N[C@H]1CONC1=O
inactive: locus YAL013W, strain DEP1, stronger effect = lower value 1.01 | locus YAL040C, strain CLN3, stronger effect = lower value 1.08 | locus YCL061C, strain MRC1 (second series), stronger effect = lower value 0.995 | locus YDR363W, strain ESC2, stronger effect = lower value 0.995 | locus YER002W, strain NOP16, stronger effect = lower value 0.988 | locus YJR075W, strain HOC1, stronger effect = lower value 1.02 | locus YNL153C, strain GIM3, stronger effect = lower value 0.955 | locus YNL175C, strain NOP13, stronger effect = lower value 0.986 | locus YNL197C, strain WHI3, stronger effect = lower value 1.02 | locus YNL224C, strain SQS1, stronger effect = lower value 0.994 | locus YNL322C, strain KRE1, stronger effect = lower value 1.01 | locus YOR083W, strain WHI5 (second series), stronger effect = lower value 0.993 | locus YPL055C, strain LGE1, stronger effect = lower value 0.992
